Results on 16 compounds are retold here after PubChem BioAssay (NCATS).

The structures appear in SMILES notation. Several values for one entry are separate records, joined by “and”; a condition that tells them apart may be missing. Equal values may be shown once. Inconclusive results are not listed. Unmarked numbers belong to inactive results. Activity calls are given as the source filed them. Calls come from the whole dose curve; as a rule, active = well fitted curve in the direction sought with a large enough effect; inconclusive = small, poorly fitted or top-dose-only effect, or another doubt; inactive = no such curve, though single readings can be large; an effect the other way counts as inactive or inconclusive. Non-standard residues stand in square brackets, D forms with d. Residues, ends and D or L forms follow the SMILES beside them. *: point of attachment. Nva = CCC[C@H](N)C(=O)O; Cbz = O=C(OCc1ccccc1)*

For assay [1], the target named is Cellular tumor antigen p53 (Homo sapiens) (UniProt P04637). Description: Primary qHTS for small molecule compounds that upregulate eGFP-tagged delta133p53alpha (in N-terminal) cells. (AID 2060322).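 For activation: cells pre-induced with doxycycline then dosed without doxycycline; series mostly up to about 56 µM; 0% = DMSO vehicle and 100% = reference activator.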 Note: nearly all actives have a fitted effect of over 75% in size. The following applies: NCI-H358 eGFP-delta133p53alpha fluorescence, 24 h; activation: stronger effect = higher value. An outline of the steps: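 NCI-H358 cells pre-induced 24 h with 10 ng/ml doxycycline for eGFP-delta133p53alpha, plated dox-free and exposed 24 h at 37C to titrated compounds. Fixed, Hoechst-stained; gated GFP peak intensity by laser scanning cytometry, normalized to DMSO (0%) and 57.5 uM 5-azacytidine (100%).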
Sequence of Cellular tumor antigen p53 (Homo sapiens) (P04637 whole entry, looked up): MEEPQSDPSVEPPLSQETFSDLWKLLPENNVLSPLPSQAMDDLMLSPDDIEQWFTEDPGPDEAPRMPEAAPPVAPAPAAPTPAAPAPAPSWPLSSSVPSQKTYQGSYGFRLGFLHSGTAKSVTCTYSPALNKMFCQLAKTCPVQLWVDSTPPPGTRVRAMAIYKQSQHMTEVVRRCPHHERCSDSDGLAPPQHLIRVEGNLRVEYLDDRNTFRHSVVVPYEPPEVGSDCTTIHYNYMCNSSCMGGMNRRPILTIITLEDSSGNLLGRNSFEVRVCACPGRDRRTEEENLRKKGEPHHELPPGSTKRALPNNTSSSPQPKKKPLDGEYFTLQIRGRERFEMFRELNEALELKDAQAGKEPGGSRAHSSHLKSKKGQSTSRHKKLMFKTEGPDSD
Background: qHTS replaces the single test concentration by a dilution series.

Assay [2] in a line: BET inhibitor-based combinations targeting novel dependencies in MECOM-rearranged (r) AML: SET-2 cell line (AID 2202231).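 For viability: plate controls were DMSO treated cells for no effect and wells without cells for full effect.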 Note: nearly all actives have a fitted effect of over 35% in size. The note with it: SET-2 AML cells viability, CellTiter-Glo luminescence, 48 h; viability: stronger effect = lower value, concentration not given here. An outline of the steps: (§1)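 Readout: CellTiter-Glo luminescence. Exposure: 48 h, 11 concentrations, 500 cells/well. Metric: AUC and within-line Z-AUC after DMSO/empty-well normalization.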
Background: In ATP-based viability assays light output follows the ATP content of the culture.

Assay [3] in a line: BET inhibitor-based combinations targeting novel dependencies in MECOM-rearranged (r) AML: OCI-AML3 cell line (AID 2202232). Note: nearly all actives have a fitted effect of over 35% in size. The following applies: Potency: OCI-AML3 viability. An outline of the steps: as §1
Assay [4] is described as follows: BET inhibitor-based combinations targeting novel dependencies in MECOM-rearranged (r) AML: MV-4-11 cell line (AID 2202233). Note: nearly all actives have a fitted effect of over 45% in size. An outline of the steps:
(§2)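 Seeding density was 500 cells/well, and drug exposure lasted 48 hr under standard culture conditions. Read-out used CellTiter-Glo reagent with a 15 min room-temperature incubation before luminescence measurement; AUC and Z-AUC summarize the normalized responses.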

Assay [5] can be described thus: BET inhibitor-based combinations targeting novel dependencies in MECOM-rearranged (r) AML: HNT-34 cell line (AID 2202234). Note: nearly all actives have a fitted effect of over 35% in size. The method, boiled down: as §2
A short description of assay [6]: BET inhibitor-based combinations targeting novel dependencies in MECOM-rearranged (r) AML: UCSD-AML1 cell line (AID 2202235). Note: nearly all actives have a fitted effect of over 40% in size. An outline of the steps:
as §2

Assay [7] in a line: BET inhibitor-based combinations targeting novel dependencies in MECOM-rearranged (r) AML: AML-191 cell line (AID 2202236; note: nearly all actives have a fitted effect of over 35% in size). An outline of the steps: as §1
Assay [8] in a line: BET inhibitor-based combinations targeting novel dependencies in MECOM-rearranged (r) AML: AML-194 cell line (AID 2202237; note: nearly all actives have a fitted effect of over 40% in size). An outline of the steps: as §1
Potency is the fitted concentration of half-maximal effect.

In the case of `CC(C(=O)O)c1ccc(-c2ccccc2)c(F)c1` (stereo not drawn), in assay [1], the activation is 3.78%. Further, the viability (commonly a read-out of living cells in per cent, often relative to untreated cells) in assay [2] was 111%. Moreover, the Potency entry in assay [3], in assay [4], in assay [5], in assay [6], in assay [7] and in assay [8] was “inactive” throughout.
For the compound `CCn1cc(C(=O)O)c(=O)c2cc(F)c(N3CCNCC3)cc21`, the activation in assay [1] was -8.37% and 13.6%. For the same compound, the viability in assay [2] was 96.1%. The Potency result in assay [3], in assay [4], in assay [5], in assay [6], in assay [7] and in assay [8] was “inactive” each time.
Consider `NS(=O)(=O)c1cccc2c1C(=O)c1cccc(O)c1C2=O`, for which the activation in assay [1] was -16%. The Potency is 2.95 µM (active) in assay [2]; 1.66 µM (active) in assay [3]; 0.332 µM (active) in assay [4]; 1.86 µM (active) in assay [5]; 2.09 µM (active) in assay [6]; 2.35 µM (active) in assay [7]. Moreover, the Potency in assay [8] was 2.63 µM (active).
Take `COc1cccc2c1C(=O)c1c(O)c3c(c(O)c1C2=O)C[C@@](O)(C(=O)CO)C[C@@H]3O[C@H]1C[C@H](N)[C@@H](O)[C@H](C)O1`: the activation in assay [1] is -26.9%. In addition, the Potency in assay [2] was 1.18 µM (active); in assay [3], 0.148 µM (active); in assay [4], 0.0372 µM (active); in assay [5], 0.263 µM (active); in assay [6] it was 0.132 µM (active); in assay [7], 0.372 µM (active). Further, the Potency in assay [8] is 0.417 µM (active).
For `NC[C@H]1O[C@H](O[C@@H]2[C@@H](O)[C@@H](O[C@H]3O[C@H](CO)[C@@H](O)[C@H](N)[C@@H]3O)[C@H](N)C[C@@H]2N)[C@H](O)[C@@H](O)[C@H]1O`, the activation in assay [1] was 5.09%. Moreover, in assay [2], the viability was 111%. In addition, the Potency result in assay [3], in assay [4], in assay [5], in assay [6], in assay [7] and in assay [8] was “inactive” throughout.
Consider `O=C(NC(Cc1cc(=O)[nH]c2ccccc12)C(=O)O)c1ccc(Cl)cc1` (stereo not drawn), for which the activation in assay [1] was -0.837% and -7.77%. In assay [2], the viability was 120%. Also, the Potency entry in assay [3], in assay [4], in assay [5], in assay [6], in assay [7] and in assay [8] was “inactive” each time.
As for `NC(=O)c1cnc(N[C@@H]2CCCC[C@@H]2N)nc1Nc1cccc(-n2nccn2)c1`, the Potency in assay [1] was 34.3 µM (active); in assay [2], 23.5 µM (active); in assay [3], 16.6 µM (active); in assay [4], 3.32 µM (active); in assay [5], 14.8 µM (active); in assay [6] it was 8.33 µM (active). Besides, the results for the Potency in assay [7] and in assay [8] were 16.6 µM (active) and 18.6 µM (active), respectively.
In the case of `NC(=O)c1ccc(-c2nc(-c3ccc4c(c3)OCO4)c(-c3ccccn3)[nH]2)cc1`, in assay [1], the activation is -10.5%. In assay [2], the viability is 112%. Also, the Potency result in assay [3], in assay [4], in assay [5], in assay [6], in assay [7] and in assay [8] was “inactive” each time.
Regarding `O=C(/C=C/C#Cc1cccc(NS(=O)(=O)c2ccccc2)c1)NO`, the activation in assay [1] was -10.1%. Besides, the Potency is 0.407 µM (active) in assay [2]; 0.574 µM (active) in assay [3]; 0.182 µM (active) in assay [4]; 0.723 µM (active) in assay [5]; 0.645 µM (active) in assay [6]; 0.723 µM (active) in assay [7]. For the same compound, the Potency in assay [8] was 0.91 µM (active).
On to `CC1(C)Cc2c(sc(NC(=S)NC(=O)c3ccccc3)c2C(=O)O)CO1`, for which the activation in assay [1] was -34.5%. Also, the viability in assay [2] was 110%. For the same compound, the Potency result in assay [3], in assay [4], in assay [5], in assay [6], in assay [7] and in assay [8] was “inactive” each time.
For `COCCCOc1cc(C[C@@H](C[C@H](N)[C@@H](O)C[C@H](C(=O)NCC(C)(C)C(N)=O)C(C)C)C(C)C)ccc1OC`, the activation in assay [1] was -7.53% and 23.3%. Moreover, the viability in assay [2] was 124%. The Potency entry in assay [3], in assay [4], in assay [5], in assay [6], in assay [7] and in assay [8] was “inactive” each time.
Regarding `Cc1c(CCOc2ccc(C(=O)O)cc2)c2cc(Cl)ccc2n1C(c1ccccc1)c1ccccc1`, the activation in assay [1] is -25%. The viability in assay [2] was 114%. Moreover, the Potency result in assay [3], in assay [4], in assay [5], in assay [6], in assay [7] and in assay [8] was “inactive” throughout.
For the compound `CC(C)C[C@@H](N)[C@H](O)C(=O)N[C@H](C(=O)N[C@H](C(=O)N[C@@H](CC(=O)O)C(=O)O)C(C)C)C(C)C`, the activation in assay [1] was -3.94%. The viability in assay [2] is 110%. Also, the Potency result in assay [3], in assay [4], in assay [5], in assay [6], in assay [7] and in assay [8] was “inactive” each time.
Regarding `CCC[C@@H](C=O)NC(=O)[C@H](CC(C)C)NC(=O)[C@H](CC(C)C)NC(=O)OCc1ccccc1` (Cbz-Leu-Leu-[Nva]-aldehyde), the Potency was 5.44 µM (active) in assay [1]; 2.09 µM (active) in assay [2]; 2.35 µM (active) in assay [3]; 2.95 µM (active) in assay [4]; 2.63 µM (active) in assay [5]; 3.32 µM (active) in assay [6]. Moreover, the figures for the Potency in assay [7] and in assay [8] were 2.95 µM (active) and 2.63 µM (active), respectively.
For `CN(Cc1cc(Br)cc(Br)c1N)C1CCCCC1`, the activation in assay [1] was -11.7% and 14.8%. In addition, the viability in assay [2] was 102%. For the same compound, the Potency entry in assay [3], in assay [4], in assay [5], in assay [6], in assay [7] and in assay [8] was “inactive” throughout.
In the case of `N#Cc1c(NC(=O)c2cccc3ccccc23)sc2c1CCCC2`, the Potency is 13.7 µM (active) in assay [1]; 0.525 µM (active) in assay [2]; 0.332 µM (active) in assay [3]; 0.372 µM (active) in assay [4]; 0.372 µM (active) in assay [5]; 0.332 µM (active) in assay [6]. The Potency in assay [7] was 0.296 µM (active); in assay [8], 0.332 µM (active).
